Sampled rows, rich in hits. Any-hit rate of the full collection: about 3.9%.
Anthrax LF prot: Bacillus anthracis LF protease inhibitors, primary screen, biochemical, multiplex microsphere, MLPCN library; inhibition, % at 10 µM; AID 588501, 2011; Lethal factor (Bacillus anthracis), P15917; 360,000 compounds, 0.12% hits; multiplex microsphere protease cleavage assay; note: plate controls were buffer without enzyme for full effect and enzyme alone for no effect
Vc quorum ag: inducers of Vibrio cholerae quorum light production without autoinducers, primary screen, BH1578 luxS cqsA deficient, single point; V. cholerae BH1578 lux reporter, luminescence, 6 h; activation, % at 18.7 µM; 350,000 compounds, 0.16% hits; AID 588436, 2011; in the data active = activation mostly above about 9.7%, no sharp cut-off; inconclusive = no clear call, values can overlap the other calls; inactive = mostly below about 3.7%
MazEF act: activators of E. coli MazEF toxin-antitoxin RNase, primary screen, biochemical, fluorescence, uHTS; Endoribonuclease toxin MazF (Escherichia coli (strain K12)), P0AE70; FAM/BHQ RNA-DNA oligo cleavage fluorescence, 5 h; activation, % at 20 µM; 350,000 compounds, 0.32% hits; AID 504720, 2011; in the data active = activation above about 50%
Target sequence (P0AE70 whole entry, looked up): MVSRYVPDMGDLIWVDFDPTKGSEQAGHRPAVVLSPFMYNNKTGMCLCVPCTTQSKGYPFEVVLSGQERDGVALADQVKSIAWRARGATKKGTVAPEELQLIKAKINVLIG
BoNT F protease: BoNT/F light chain protease inhibitors, primary screen, biochemical, flow cytometry, MLPCN library. Multiplex microsphere protease cleavage assay. inhibition, % at 10 µM. 360,000 compounds, 0.22% hits. AID 588497, 2011; in the data active = inhibition above about 35%, passing the limit was not always enough; inconclusive = no clear call, values can overlap the other calls; note: plate controls were buffer without enzyme for full effect and enzyme alone for no effect
BoNT-A LC inh2: BoNT/A light chain protease inhibitors, primary screen, biochemical, flow cytometry, MLPCN library; multiplex microsphere protease substrate cleavage; inhibition, % at 10 µM; 360,000 compounds, 0.17% hits; AID 588499, 2011; note: plate controls were buffer without enzyme for full effect and enzyme alone for no effect
Autofluor counter: flagged as autofluorescent in microsphere protease counterscreen. compound autofluorescence counterscreen, microsphere flow cytometry; stronger effect = higher value. fluorescence intensity (no concentration beside the values). 360,000 compounds, 3.1% hits. AID 624483; in the data active = fluorescence intensity above about 16000; inconclusive = no clear call, values can overlap the other calls
* hit, by the source's call. Cut-off read from the data, not from the text of the source, unless noted: active = inhibition above about 30%; inconclusive = no clear call, values can overlap the other calls; inactive = below that.

O=C(CCC(=O)c1cccs1)NCc1ccc(Cl)cc1 was read as Anthrax LF prot 0.0, Vc quorum ag 4.2, MazEF act 4.3, BoNT F protease -1.2, BoNT-A LC inh2 0.4 and Autofluor counter 2655.
`CCN1C(=O)c2ccc(C(=O)NCc3ccc4c(c3)OCO4)cc2C1=O` gave Anthrax LF prot -1.6, Vc quorum ag inactive, MazEF act 2.8, BoNT F protease -2.0, BoNT-A LC inh2 0.2 and Autofluor counter 16137*.
Screening Cc1ccccc1C(=O)NC1CCN(Cc2ccccc2)CC1 returned Anthrax LF prot 1.1, Vc quorum ag inactive, MazEF act -3.3, BoNT F protease 2.7, BoNT-A LC inh2 -0.2 and Autofluor counter 3083.
Screening COc1cc(C(=O)N(Cc2ccc(F)cc2)C2CCS(=O)(=O)C2)cc(OC)c1OC (centres undefined) returned Anthrax LF prot 1.8, Vc quorum ag 3.8, MazEF act 5.4, BoNT F protease -2.1, BoNT-A LC inh2 -2.3 and Autofluor counter 17106*.
CC(C)C(NC(=O)c1cccs1)C(=O)NC1=NCCS1 (centres undefined) was read as Anthrax LF prot -1.3, Vc quorum ag -1.0, MazEF act 14.7, BoNT F protease 2.8, BoNT-A LC inh2 inconclusive and Autofluor counter 21605*.
For COc1ccc(NC(=O)C2CCN(c3cnccn3)CC2)cc1OC the results were Anthrax LF prot -7.3, Vc quorum ag -1.4, MazEF act 1.2, BoNT F protease 2.5, BoNT-A LC inh2 0.2 and Autofluor counter 3655.
Screening COCCN(C(=O)Cc1cccs1)C(C(=O)NC1CCCC1)c1cc(OC)c(OC)c(OC)c1 (centres undefined) returned Anthrax LF prot -2.3, Vc quorum ag -0.8, MazEF act -9.6, BoNT F protease -13.2, BoNT-A LC inh2 0.4 and Autofluor counter 3629.
Screening COc1ccc(NC(=S)NCc2ccc3c(c2)cc(C)n3C)cc1 returned Anthrax LF prot -119.9, Vc quorum ag -0.2, MazEF act 19.3, BoNT F protease -135.3, BoNT-A LC inh2 25.2 and Autofluor counter 1884.
COc1cc(C(c2c(C)[nH][nH]c2=O)c2c(C)[nH][nH]c2=O)ccc1OCc1ccc([N+](=O)[O-])cc1 was read as Anthrax LF prot 0.8, Vc quorum ag inactive, MazEF act 6.7, BoNT F protease -1.3, BoNT-A LC inh2 2.9 and Autofluor counter 21766*.
`CCN1CCN(C(=S)NCCOC)CC1` gave Anthrax LF prot 0.0, Vc quorum ag -0.2, MazEF act -0.6, BoNT F protease 5.4, BoNT-A LC inh2 0.5 and Autofluor counter 2475.
Screening O=C(CCc1ccc(S(=O)(=O)N2CCOCC2)cc1)Nc1nc(COc2ccccc2)cs1 returned Anthrax LF prot -1.2, Vc quorum ag inactive, MazEF act -6.9, BoNT F protease 0.0, BoNT-A LC inh2 2.1 and Autofluor counter 22376*.
Screening O=S(=O)(N1CCCCC1)N1CCN(CC(O)COc2ccc3cc(Br)ccc3c2)CC1 (centres undefined) returned Anthrax LF prot 0.0, Vc quorum ag -0.4, MazEF act -0.2, BoNT F protease -6.3, BoNT-A LC inh2 0.8 and Autofluor counter 10259.
For COc1ccc(C2N(c3ccccn3)C(=O)C3CCCN32)c(OC)c1 (centres undefined) the results were Anthrax LF prot 2.7, Vc quorum ag inactive, MazEF act 4.9, BoNT F protease -1.7, BoNT-A LC inh2 -0.3 and Autofluor counter 9624.
Screening COc1ccc(NC(=O)CSc2nc(C)c3c(c2C#N)CCCC3)cc1 returned Anthrax LF prot -0.5, Vc quorum ag -0.3, MazEF act -2.5, BoNT F protease -2.0, BoNT-A LC inh2 0.0 and Autofluor counter 21814*.
CC(C)(C)n1nnnc1C(c1ccccc1)N1CCN(c2c(Cl)cncc2Cl)CC1 (centres undefined) was read as Anthrax LF prot -8.7, BoNT F protease 6.2, BoNT-A LC inh2 -0.2 and Autofluor counter 4550.
CCOc1cc(/C=C(\C#N)c2[nH]nc(N)c2C#N)ccc1O was read as Anthrax LF prot 0.5, Vc quorum ag 6.2, MazEF act 5.8, BoNT F protease -5.3, BoNT-A LC inh2 -1.8 and Autofluor counter 23984*.
Screening CC1(C)OC(c2ccccc2)=C/C(=C/C=C2C(=O)c3ccccc3C2=O)O1 returned Anthrax LF prot 5.2, Vc quorum ag 0.4, MazEF act -32.3, BoNT F protease -9.2, BoNT-A LC inh2 12.5 and Autofluor counter 2268.
Cc1cc(C)c2c(c1)/C(=C/C(=O)c1ccc(Br)s1)C(=O)N2 was read as Anthrax LF prot -5.1, Vc quorum ag inactive, MazEF act -8.3, BoNT F protease -8.4, BoNT-A LC inh2 inconclusive and Autofluor counter 21983*.
Screening CC[C@@]1(C(=O)OC)N[C@H](CN(C)S(=O)(=O)c2ccccc2)[C@@H]2C(=O)N(C)C(=O)[C@@H]21 returned Anthrax LF prot -0.7, Vc quorum ag inactive, MazEF act 5.9, BoNT F protease -2.6, BoNT-A LC inh2 -0.3 and Autofluor counter 3404.
CCC(Sc1ncccc1C(=O)OC(C)C)C(=O)N1CCOCC1 (centres undefined) was read as Anthrax LF prot -9.5, Vc quorum ag inactive, MazEF act 7.8, BoNT F protease -1.5, BoNT-A LC inh2 inconclusive and Autofluor counter 22945*.
For COc1ccc2cc3c(N)c(C(=O)NCc4ccco4)sc3nc2c1 the results were Anthrax LF prot 1.7, Vc quorum ag inactive, MazEF act 67.4*, BoNT F protease -10.3, BoNT-A LC inh2 4.8 and Autofluor counter 4228.
CS(=O)(=O)Nc1ccc(C(=O)Nc2ccccc2C(=O)N2CCCC2)cc1 was read as Anthrax LF prot -1.4, Vc quorum ag inactive, MazEF act 8.2, BoNT F protease -0.9, BoNT-A LC inh2 0.7 and Autofluor counter 20057*.
For COc1ccc(CNC(=S)Nc2ccccc2-c2ccccc2)cc1 the results were Anthrax LF prot -5.6, Vc quorum ag -1.2, BoNT F protease -0.1, BoNT-A LC inh2 -0.6 and Autofluor counter 4451.
Cc1c(C(=O)O)oc2ccc(S(=O)(=O)N3CCCC3)cc12 was read as Anthrax LF prot 2.0, Vc quorum ag inactive, MazEF act -0.7, BoNT F protease -3.2, BoNT-A LC inh2 -0.3 and Autofluor counter 6504.
Screening CC(=O)Nc1ccc(-c2ccnc3c2CC(C)(C(=O)Nc2ccc(C(C)C)cc2)O3)cc1 (centres undefined) returned Anthrax LF prot -2.9, Vc quorum ag -0.3, BoNT F protease -13.3, BoNT-A LC inh2 -0.2 and Autofluor counter 3879.
O=C(CSc1ncccc1C(=O)O)NCCC1=CCCCC1 was read as Anthrax LF prot -2.8, Vc quorum ag inactive, MazEF act 0.5, BoNT F protease 1.7, BoNT-A LC inh2 0.2 and Autofluor counter 20428*.
For O=C(Nc1ccccc1)NC1(C(=O)NCc2ccco2)CCCCC1 the results were Anthrax LF prot -7.9, Vc quorum ag inactive, MazEF act 2.6, BoNT F protease -6.4, BoNT-A LC inh2 -2.8 and Autofluor counter 17118*.

Compound activity (PubChem)
